Data from PubChem BioAssay (EPA / NIEHS).
Records with an inconclusive call do not appear. The source made the active and inactive calls. The calls were made as follows, unless noted: active = hit-call score of the fitted dose curve at least 0.9, where 1 is the maximum; inconclusive = response in the unintended direction; inactive = score below 0.9.

Columns and labels:
[1] = TOX21_p53_BLA_p2_viability: Viability Assessment in the Tox21 HCT-116 p53 Agonism Beta-lactamase Assay, Phase 2 (AID 2283591);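 also: compound exposure lasted 16 h at 37 °C; actives lower the ATP signal meaning cytotoxicity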
Method in brief: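 HCT116 p53-bla cells, 4000/well, dosed after 5 h plating (217-fold dilution of DMSO stocks) and incubated 16 h at 37C. Viability taken as cellular ATP by CellTiter-Glo luminescence after 30 min RT; signal loss marks cytotoxicity.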

[2] = molecular target: Cellular tumor antigen p53 (Homo sapiens) (UniProt P04637); experiment: TOX21_p53_BLA_p2_ratio: Tox21 HCT-116 p53 Agonism Beta-lactamase Assay, Ratio, Phase 2 (AID 2283592)
Method in brief: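 HCT-116 cells with p53-responsive beta-lactamase reporter, 4000 cells/well, preincubated 5 h, then compound in DMSO (217-fold dilution) for 16 h at 37C. CCF4-AM substrate 2 h at room temperature; 460/530 nm emission ratio fitted upward versus DMSO.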

[3] = TOX21_p53_BLA_p3_viability: Viability Assessment in the Tox21 HCT-116 p53 Agonism Beta-lactamase Assay, Phase 3 (AID 2283593);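 also: cells exposed to compound for 16 h before reading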
Method in brief: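 HCT116 cells, 4000/well, dosed 5 h after plating by pin transfer (217-fold dilution from DMSO stock) and incubated 16 h at 37C, 5% CO2. Viability read as ATP luminescence with CellTiter-Glo after 30 min at room temperature.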

[4] = molecular target: Cellular tumor antigen p53 (Homo sapiens) (UniProt P04637); experiment: TOX21_p53_BLA_p5_ratio: Tox21 HCT-116 p53 Agonism Beta-lactamase Assay, Ratio, Phase 5 (AID 2283599)
Method in brief: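 HCT-116 p53-bla cells (4000/well) plated 5 h, dosed with compound (217-fold DMSO dilution) for 16 h at 37 C; CCF4-AM substrate 2 h at room temperature. Activity is the 460/530 nm emission ratio (405 nm excitation), fitted in gain-of-signal direction versus DMSO.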

[5] = TOX21_p53_BLA_p5_viability: Viability Assessment in the Tox21 HCT-116 p53 Agonism Beta-lactamase Assay, Phase 5 (AID 2283600)
Method in brief: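 HCT-116 p53 beta-lactamase reporter cells, 4000/well, were exposed to compound (pin transfer, 217-fold dilution) for 16 hours at 37C. Cellular ATP was read by CellTiter-Glo luminescence after 30 min at room temperature.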

[6] = molecular target: Cellular tumor antigen p53 (Homo sapiens) (UniProt P04637); experiment: TOX21_p53_BLA_p4_ratio: Tox21 HCT-116 p53 Agonism Beta-lactamase Assay, Ratio, Phase 4 (AID 2283601)
Method in brief: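 HCT-116 p53 beta-lactamase reporter cells (4000/well) preincubated 5 h, then compound (217-fold dilution of DMSO stock) for 16 h at 37C. CCF4-AM substrate added 2 h at room temperature; 460/530 nm emission ratio fitted upward versus DMSO.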

[7] = CCTE_Harrill_HTTr_Viability_MCF7: CCTE's 6-hour Cell Viability Assessment for the High-Throughput Transcriptomics (HTTr) Platform, in MCF-7 cells cultured in DMEM + 10% fetal bovine serum, Harrill Lab (AID 2284010; active = hit-call score of the fitted dose curve at least 0.9, where 1 is the maximum; inactive = score below 0.9)
Method in brief: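 Viability measured through PI dye exclusion by high-content imaging at 6 h post-dosing.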

[8] = CCTE_Harrill_HTTr_Apoptosis_MCF7: CCTE's 6-hour Apoptosis Assessment for the High-Throughput Transcriptomics (HTTr) Platform, in MCF-7 cells cultured in DMEM + 10% fetal bovine serum, Harrill Lab (AID 2284011; active = hit-call score of the fitted dose curve at least 0.9, where 1 is the maximum; inactive = score below 0.9)
Method in brief: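 MCF-7 cells in DMEM + 10% FBS exposed 6 h to chemicals over an eight-point dilution series. Caspase-3/7 activation imaged by high-content CellEvent Green staining; fitted bidirectionally versus DMSO.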

Measured: outcome

Cellular tumor antigen p53 (Homo sapiens), sequence (P04637 whole entry, looked up): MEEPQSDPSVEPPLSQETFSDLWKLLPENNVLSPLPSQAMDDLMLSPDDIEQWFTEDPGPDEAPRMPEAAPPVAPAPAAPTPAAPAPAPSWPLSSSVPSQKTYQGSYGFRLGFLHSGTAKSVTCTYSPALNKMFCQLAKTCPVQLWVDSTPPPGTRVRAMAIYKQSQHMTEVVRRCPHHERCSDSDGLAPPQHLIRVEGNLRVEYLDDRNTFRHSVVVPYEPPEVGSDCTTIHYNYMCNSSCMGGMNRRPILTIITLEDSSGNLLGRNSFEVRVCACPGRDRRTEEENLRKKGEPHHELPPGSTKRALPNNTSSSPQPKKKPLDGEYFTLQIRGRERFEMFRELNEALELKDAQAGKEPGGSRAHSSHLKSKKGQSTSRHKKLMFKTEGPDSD

C=C(C)C1CCC(C)(O)CC1 (stereo not given)
inactive: all assays above

CC1(C)C(O)C(C)(C)C1O (stereo not given)
not listed: [7] | [8]
inactive: all other assays above

CO/N=C(\C(=O)N[C@@H]1C(=O)N2C(C(=O)OCOC(=O)C(C)(C)C)=C(/C=C\c3scnc3C)CS[C@H]12)c1csc(N)n1
inactive: [1] | [2] | [3] | [4] | [6]

CCCCCCCCCCCCCCCCCCOP(=O)([O-])OC1CC[N+](C)(C)CC1
inactive: [1] | [2] | [3] | [4] | [6]

Cc1cc(O)cc2c1O[C@](C)(CCC[C@H](C)CCC[C@H](C)CCCC(C)C)CC2
not listed: [7] | [8]
inactive: all other assays above

O=C(NCCNCC(O)COc1ccc(O)cc1)N1CCOCC1 (stereo not given)
not listed: [7] | [8]
inactive: all other assays above

CCC(=O)C=CC1C(C)=CCCC1(C)C (stereo not given)
inactive: [1] | [2] | [3] | [4] | [5]

O=C1C(O)=C(O)C(=O)C(O)=C1O
inactive: [1] | [2] | [3] | [4] | [5]

N[C@H]1C(O)O[C@H](CO)[C@@H](O)[C@@H]1O (stereo not given in full)
not listed: [7] | [8]
inactive: all other assays above

Cl[Si](Cl)(c1ccccc1)c1ccccc1
inactive: [1] | [2] | [3] | [5]

CNCCS(=O)(=O)O
not listed: [7] | [8]
inactive: all other assays above

CN1C(=O)CC(C)(c2ccccc2)C1=O (stereo not given)
inactive: [1] | [2] | [3] | [4] | [6]

CCOC(=O)c1ccc(NC(=O)CN2CCCCC2)cc1
inactive: [1] | [2] | [3] | [4] | [5]

O=C(O)[C@H](O)[C@@H](O)[C@H](O[C@@H]1O[C@H](CO)[C@H](O)[C@H](O)[C@H]1O)[C@H](O)CO
inactive: [1] | [2] | [3] | [5]

O=C(O)CSCC(=O)NC1CCSC1=O (stereo not given)
inactive: [1] | [2] | [3] | [4]

CCN1CCN(c2cc3c(cc2F)c(=O)c(C(=O)O)cn3C2CC2)CC1
inactive: [1] | [2] | [3] | [4] | [5]

Nc1nccs1
not listed: [7] | [8]
inactive: all other assays above

Cn1c(=O)c2[nH]c(Br)nc2n(C)c1=O
not listed: [7] | [8]
inactive: all other assays above

CC(=O)c1sc(C)nc1C
inactive: [1] | [2] | [3] | [4] | [6]

CCN(CC)S(=O)(=O)c1ccc(C(=O)O)cc1
inactive: [1] | [2] | [3] | [4]

Nc1ccc2cc(S(=O)(=O)O)cc(O)c2c1
inactive: [1] | [2] | [3] | [4] | [6]

CC(C)Cc1ccc([C@@H](C)C(=O)NS(C)(=O)=O)cc1
inactive: [1] | [2] | [3] | [4] | [5]

C=CC1=C(C(=O)O)N2C(=O)[C@@H](NC(=O)C(=NOCC(=O)O)c3csc(N)n3)[C@H]2SC1
inactive: [1] | [2] | [3] | [4] | [6]

CCOC(=O)c1ncn2c1CN(C)C(=O)c1cc(F)ccc1-2
inactive: [1] | [2] | [3] | [5]

C[Si](C)(C)C
inactive: [1] | [2] | [3] | [4] | [6]

COc1ccccc1OCC(O)COC(N)=O (stereo not given)
not listed: [6]
inactive: all other assays above

C[N+](C)(C)CCOC(N)=O
not listed: [7] | [8]
inactive: all other assays above

c1cnccn1
inactive: [1] | [2] | [3] | [4] | [5]

CC1(C)CCC(NC(=O)[C@@H](N)CCC(=O)O)CC1
inactive: [1] | [2] | [3] | [4] | [6]

Cc1[nH]cnc1CN1CCc2c(c3ccccc3n2C)C1=O
inactive: [1] | [2] | [3] | [4] | [6]

CCC(=O)OCC(=O)[C@@]1(OC(=O)CC)[C@H](C)C[C@H]2[C@H]3[C@H]([C@@H](O)C[C@@]21C)[C@@]1(C)C=CC(=O)C=C1C[C@H]3Cl
not listed: [7] | [8]
inactive: all other assays above

Cc1cc(C)c(NC(=O)CN(CC(=O)O)CC(=O)O)c(C)c1Br
not listed: [7] | [8]
inactive: all other assays above
